Inconclusive results are not listed. Where a call stands in place of a potency, no number is given. Calls of active or inactive are those of the source. The call rests on the fitted dose curve; in most records, active means well fitted cell-killing curve with a large enough effect; inconclusive means small, poorly fitted or top-dose-only effect; inactive means flat fitted curve, though single readings scatter.
test: Quantitative highthroughput screen to assess conditional lethalithy of P12 Ichikawa cells grown in Human Plasma-Like Medium with dialyzed fetal bovine serum (HPLM+ds) (AID 1963879); details: ATP luminescence, 48 h; Potency: viability; series mostly up to 45.8 µM; further: nearly all actives have a fitted effect of over 35% in size
Description: Assay Provider: Jason Cantor Ph.D.
Department of Biochemistry
University of Wisconsin-Madison, Madison, WI, USA
Chemical screening studies have identified drug sensitivities across hundreds of cancer cell lines but most putative therapeutics fail to translate. Discovery and development of drug candidates in models that more accurately reflect nutrient levels in human blood is a major challenge. Here we performed high-throughput screens in conventional versus Human Plasma-Like Medium (HPLM) to identify compounds that were "missed" when screening using the artificial culture condition. Sets of conditional anticancer compounds spanned phases of clinical development and included non-oncology drugs were assessed. […] We also traced conditional phenotypes for several chemotherapeutics to availability of HPLM-specific metabolites and confirmed others for compounds whose reported targets are encoded by nonessential genes. Our findings establish generalizable strategies for exploiting conditional lethality in HPLM to reveal therapeutic candidates and mechanisms of action in cancer cells.
Described herein are the results of each viability screens against three cell lines: NOMO1 (an acute myeloid leukemia cell line); P12-Ichikawa (a T-cell acute lymphoblastic leukemia); and SEM (a B-cell ALL). Each assay was screened using 3 different cell culture media: homemade human plasma-Like medium with 10% dialyzed fetal bovine serum (HPLM+ds); RPMI1640 with 10% untreated FBS and 5mM glucose (RPMI+s); and RPMI1640 with 10% dialyzed fetal bovine serum and 5 mM glucose (RPMI+ds).
PROTOCOL TABLE (as described by Inglese J, Shamu CE and Guy RK. 2007)
SEQUENCE No. (e.g., 1, 2, 3, etc.); […] (e.g., Cells, Incubation, Reagent, etc.); VALUE and DESCRIPTION.
1; Cells; 5 uL; white, solid bottom 1536-well Greiner assay plate.
2; Compounds; 23 nL; Kalypsis pin tool (Wako USA) equipped with a 1536-well pin head to transfer to the assay plates.
3; Incubation; 48 hours; 37C incubation.
4; Reagent; 3 uL; CellTiter Glo (Promega).
5; Incubation; 5 min, room temperature
6; Detection; Luminescence, Viewlux PerkinElmer.
NOTES (numbers refer to Sequence numbers above)
1. Briefly, 5 ul of cell reagent was dispensed using a Multidrop Combi Dispenser. The NOMO1 and SEM cells were plated at 500 cells/well and the P12-Ichikawa line at 1000 cells/well.
2. After seeding the cells, 23 nL of MIPE 4.1 library compounds (in DMSO) were added to each plate using a Kalypsys 1536 Pintool dispenser. Bortezomib at final concentration of […] and DMSO were added to each plate as positive and negative controls respectively. For each screen, MIPE 4.1 compounds were added over an eleven-point concentration range […] in 3-fold dilutions.
3. Each plate was covered with a stainless steel gasketed lid to prevent evaporation and incubated for 48 hour at 37C, 95% relative humidity, and 5% CO2.
4-5. Three microliter CellTilter-GloTM luminescent substrate mix (Promega) reagent was added to the assay plate and incubated at room temperature for 5 min.
6. The luminescence signal was measured using a ViewLux (PerkinElmer) multiplate reader with a 2 second exposure time per plate. Data for each compound were normalized as percent viability such that measurements for DMSO and the empty well controls in each plate were defined as 100% and 0%, respectively.
Potency means the concentration at half of the fitted maximal effect.

Row | SMILES | Potency
1 | CC1Cc2ccccc2N1NC(=O)c1ccc(Cl)c(S(N)(=O)=O)c1 (stereo not given) | inactive
2 | CC(C(=O)O)c1cccc(C(=O)c2ccccc2)c1 (stereo not given) | inactive
3 | CCCn1c(=O)c2[nH]c(-c3cnn(Cc4cccc(C(F)(F)F)c4)c3)nc2n(CC)c1=O | inactive
4 | COc1ccc(-n2nc(C(N)=O)c3c2C(=O)N(c2ccc(N4CCCCC4=O)cc2)CC3)cc1 | 2.64 µM (active)
5 | O=S(=O)(N=Cc1c(O)ccc2ccccc12)c1cccs1 | 16.6 µM (active)
6 | COc1ccc(CC2SC(=O)NC2=O)cc1C(=O)NCc1ccc(C(F)(F)F)cc1 (stereo not given) | inactive
7 | CC(C)(C)NC(=O)Nc1cccc(Nc2ncc(F)c(NC(C)(C)CO)n2)c1 | 8.33 µM (active)
8 | CN1CCC(COc2cnc(-c3cccc(Cn4nc(-c5cccc(C#N)c5)ccc4=O)c3)nc2)CC1 | inactive
9 | Cc1ccc(O)c(C(CCN(C(C)C)C(C)C)c2ccccc2)c1 (stereo not given) | inactive
10 | CCOc1cc(C(=O)Nc2ccc(Cl)c(-c3nc4ccccc4[nH]3)c2)cc(OCC)c1OCC | inactive
11 | C1COC(NC(C2CC2)C2CC2)=N1 | inactive
12 | Cc1ccccc1C(=O)Nc1ccc(C(=O)N2CCCC(O)c3cc(Cl)ccc32)c(C)c1 (stereo not given) | inactive
13 | CCC[C@H](Nc1nc(-c2ccc(NC(=O)NCC)c(OC)c2)ncc1C)c1cccnc1 | 0.0418 µM (active)
14 | O=C1NC(O)CCN1[C@@H]1O[C@H](CO)[C@H](O)[C@H]1O (stereo not given in full) | inactive
15 | O=C1C[C@@H](c2ccc(O)cc2)Oc2cc(O)cc(O)c21 | inactive
16 | Cc1ccc(CN2CCNCC2)cc1NC(=O)CNc1ccc(F)c(F)c1 | inactive
17 | CC1(C)[C@H]2CC[C@]3(C)[C@@H](C(=O)C=C4[C@@H]5C[C@@](C)(C(=O)O)CC[C@]5(C)CC[C@]43C)[C@@]2(C)CC[C@@H]1O | inactive
18 | COc1nc(C)nc(Cl)c1NC1=NCCN1 | inactive
19 | C[C@H](NC(=O)c1sccc1OCc1ccc(Cl)cc1)c1ccccc1 | inactive
20 | N[C@@H](Cc1cc(I)c(Oc2cc(I)c(O)c(I)c2)c(I)c1)C(=O)O | inactive

Row | SMILES | Potency
21 | C[C@@H](NC(=O)c1ncnc(N)c1Cl)c1ncc(C(=O)Nc2cc(C(F)(F)F)c(Cl)cn2)s1 | inactive
22 | CN1c2ccccc2C(=O)N2CCc3c([nH]c4ccccc34)C21 (stereo not given) | inactive
23 | NC(=O)c1cccc(N)c1 | inactive
24 | O=C(C=Cc1ccc(/C=C/C(=O)Nc2ccc(C3=NCCN3)cc2)cc1)Nc1ccc(C2=NCCN2)cc1 | inactive
25 | N#Cc1c(N(CC(=O)O)CC(=O)O)sc(C(=O)O)c1CC(=O)O | 16.6 µM (active)
26 | CC(C)(C)OC(=O)Nc1ccc(-c2cc(C(=O)NCCCCCCC(=O)NO)no2)cc1 | 2.64 µM (active)
27 | CN(C)CCCN1c2ccccc2CCc2ccc(Cl)cc21 | inactive
28 | CC(C)Cn1cnc2c(N)nc3ccccc3c21 | inactive
29 | COc1nccc(-c2c(-c3ccc(F)cc3)ncn2C2CCC(O)CC2)n1 (stereo not given) | inactive
30 | CN(C)c1cc(NC(=O)CNC(C)(C)C)c(O)c2c1C[C@@H]1C[C@H]3[C@H](N(C)C)C(=O)C(C(N)=O)=C(O)[C@@]3(O)C(=O)C1=C2O | inactive
31 | O=c1c(-c2ccc(O)cc2)coc2cc(O[C@@H]3O[C@H](CO)[C@H](O)[C@H](O)[C@H]3O)ccc12 | inactive
32 | CN[C@H]1CCc2cc(OC)c(OC)c(OC)c2-c2ccc(OC)c(=O)cc21 | 0.0118 µM (active)
33 | CCC(C)SSc1ncc[nH]1 (stereo not given) | 18.7 µM (active)
34 | Cc1cc(CS(=O)(=O)c2ccccc2)cc(OCc2ccc(CN3CCC[C@H]3CO)cc2)c1 | 0.743 µM (active)
35 | CC(C)(C)c1cc(NC(=O)Nc2ccc(-c3cn4c(n3)sc3cc(OCCN5CCOCC5)ccc34)cc2)no1 | inactive
36 | CC(C=CC=C(C)C=CC1=C(C)CCCC1(C)C)=CC=CC=C(C)C=CC=C(C)C=CC1=C(C)CCCC1(C)C | inactive
37 | CN[C@@H](C)C(=O)N[C@H]1CCCC[C@H]2CC[C@@H](C(=O)N[C@@H](c3ccccc3)c3cn(CCCCc4ccc(CCCCn5cc([C@@H](NC(=O)[C@@H]6CC[C@@H]7CCCC[C@H](NC(=O)[C@H](C)NC)C(=O)N76)c6ccccc6)nn5)cc4)nn3)N2C1=O | inactive
38 | Nc1nnc(-c2cccc(Cl)c2Cl)c(N)n1 | inactive
39 | COc1cc([C@@H](CC(=O)O)c2ccc(C)c(CN3C[C@@H](C)Oc4ccccc4S3(=O)=O)c2)cc2nnn(C)c12 | 8.31 µM (active)
40 | NS(=O)(=O)c1cc2c(cc1Cl)NC(C(Cl)Cl)NS2(=O)=O (stereo not given) | inactive

From PubChem BioAssay (NCATS)
